Compounds without any hit were thinned out: in the full panel of roughly 79,000, 15% have a hit. Activity calls are given as the source filed them. Rule as the data show it: active = growth inhibition above about 70%; inactive = the rest.
Tests used:
[1] = NCI Yeast Anticancer Drug Screen. Data for the rad52 strain (AID 147);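 also: 0% = growth of vehicle-treated control cultures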; details: S. cerevisiae rad52 mutant growth inhibition, active compounds read high
How it was run: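 Read-out: growth inhibition versus vehicle-treated controls. Cells were a DNA repair-deficient yeast strain treated with compounds.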

[2] = NCI Yeast Anticancer Drug Screen. Data for the wt1 strain (AID 149);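 also: 0% = growth of vehicle-treated wt1 cultures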; details: S. cerevisiae wt1 strain (SPY 50644) growth inhibition, active compounds read high
How it was run: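 Vehicle-normalised growth inhibition; strain wt1; compound exposure.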

[3] = NCI Yeast Anticancer Drug Screen. Data for the rad50EPP+ strain (AID 151);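 also: 0% = growth of vehicle-treated control cultures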; details: S. cerevisiae rad50 mutant strain, active compounds read high
How it was run: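 Growth inhibition read against vehicle controls in rad50EPP+ yeast, a strain altered in DNA damage repair, after compound exposure.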

[4] = NCI Yeast Anticancer Drug Screen. Data for the mgt1 strain (AID 153); details: S. cerevisiae mgt1 mutant growth inhibition, active compounds read high
How it was run: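 mgt1 yeast grown with test compound; read-out is growth inhibition versus vehicle-treated cultures.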

[5] = NCI Yeast Anticancer Drug Screen. Data for the rad50 strain (AID 155);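 also: 0% = growth of vehicle-only cultures of the same strain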; details: S. cerevisiae rad50 strain growth inhibition, active compounds read high
How it was run: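 A DNA repair-deficient yeast mutant serves as the test organism; compound-induced growth inhibition is calculated against vehicle-treated cells.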

[6] = NCI Yeast Anticancer Drug Screen. Data for the mec2-1 strain (AID 157); details: S. cerevisiae mec2-1 strain, active compounds read high
How it was run: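 Yeast mec2-1 mutant treated with compound. Readout: growth inhibition vs vehicle controls.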

[7] = NCI Yeast Anticancer Drug Screen. Data for the sgs1 mgt1 strain (AID 161);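 also: 0% = growth of cultures given vehicle only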; details: S. cerevisiae sgs1 mgt1 strain, active compounds read high
How it was run: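 Inhibition of yeast growth, normalised to vehicle-treated controls, is reported for a strain bearing genetic alterations in DNA damage repair.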

[8] = NCI Yeast Anticancer Drug Screen. Data for the CLN2oe strain (AID 163);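 also: 0% = growth of vehicle-only control cultures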; details: S. cerevisiae CLN2oe strain, active compounds read high
How it was run: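 Read-out: yeast growth inhibition, expressed relative to vehicle-only controls. The strain bears an engineered cell-cycle alteration.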

[9] = NCI Yeast Anticancer Drug Screen. Data for the cln2 rad14 strain (AID 165);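 also: 0% = growth equal to vehicle treated cultures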; details: S. cerevisiae cln2 rad14 strain, active compounds read high
How it was run: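 cln2 rad14 yeast strain; compound exposure; growth inhibition read vs vehicle controls.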

[10] = NCI Yeast Anticancer Drug Screen. Data for the bub3 strain (AID 167); details: S. cerevisiae bub3 mutant strain, active compounds read high
How it was run: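 Inhibition values come from growth of compound-treated mutant yeast normalised to vehicle-treated controls.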

[11] = NCI Yeast Anticancer Drug Screen. Data for the wt2 strain (AID 169);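 also: 0% = growth of vehicle-treated yeast cultures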; details: S. cerevisiae wt2 strain growth inhibition, active compounds read high
How it was run: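 Read-out: growth inhibition versus vehicle-treated control cultures after compound exposure of the yeast strain.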

[12] = NCI Yeast Anticancer Drug Screen. Data for the mlh1 strain (AID 171);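 also: 0% = growth of vehicle-treated control cultures of the same strain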; details: S. cerevisiae mlh1 strain growth inhibition, active compounds read high
How it was run: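 Read-out: growth inhibition versus vehicle controls. Strain: engineered yeast with a defined DNA repair or cell cycle defect, compound-treated.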

[13] = NCI Yeast Anticancer Drug Screen. Data for the sgs1 strain (AID 173);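 also: 0% = growth of vehicle-only control cultures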; details: S. cerevisiae sgs1 mutant, active compounds read high
How it was run: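 Read-out: yeast growth inhibition relative to vehicle controls, following compound exposure of a strain with a defined DNA repair/cell cycle alteration.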

[14] = NCI Yeast Anticancer Drug Screen. Data for the mlh1 rad18 strain (AID 175); details: S. cerevisiae mlh1 rad18 strain growth inhibition, active compounds read high
How it was run: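 Yeast w/ defined DNA-repair lesions; compound exposure; growth vs vehicle controls → % inhibition.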

[15] = NCI Yeast Anticancer Drug Screen. Data for the rad18 strain (AID 177); details: S. cerevisiae rad18 mutant growth inhibition, active compounds read high
How it was run: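 Readout: growth inhibition vs vehicle controls. Cells: genetically altered yeast strain, DNA repair defect.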

[16] = at 5.0 µM (retest, dose inferred, filed as 0.5)
[17] = at 50.0 µM (retest, dose inferred, filed as 5.0)

Measured: growth inhibition

CC(=O)c1cc2c(Cl)cc(Cl)cc2oc1=O
active: [5]; [17] 83% | [6]; [16] 77% | [6]; [17] 94% | [9]; [17] 71% | [14]; [17] 96%
inactive: [1]; at 1.2 µM 20% | [1]; at 3.7 µM 19% | [1]; at 11.0 µM 4% | [1]; at 33.0 µM 9% | [1]; at 100.0 µM 20% | [2]; at 1.2 µM -38% | [2]; at 3.7 µM -33% | [2]; at 11.0 µM -38% | [2]; at 33.0 µM -33% | [2]; at 100.0 µM -22% | [3]; at 1.2 µM -15% | [3]; at 3.7 µM -16% | [3]; at 11.0 µM -2% | [3]; at 33.0 µM -10% | [3]; at 100.0 µM 15% | [4]; at 1.2 µM 9% | [4]; at 3.7 µM 5% | [4]; at 11.0 µM -13% | [4]; at 33.0 µM -4% | [4]; at 100.0 µM 6% | [5]; at 1.2 µM -24% | [5]; at 3.7 µM -17% | [5]; [16] 30% | [5]; at 11.0 µM -13% | [5]; at 33.0 µM -20% | [5]; at 50.0 µM -5.9% | [5]; at 100.0 µM -5% | [6]; at 1.2 µM 8% | [6]; at 3.7 µM 0% | [6]; at 11.0 µM -14% | [6]; at 33.0 µM 3% | [6]; at 50.0 µM 53.8% | [6]; at 100.0 µM -8% | [7]; [16] -8% | [7]; [17] 20% | [8]; at 1.2 µM -26% | [8]; at 3.7 µM -22% | [8]; at 11.0 µM -7% | [8]; at 33.0 µM -10% | [8]; at 100.0 µM -5% | [9]; [16] 64% | [10]; at 1.2 µM -21% | [10]; at 3.7 µM -17% | [10]; [16] 24% | [10]; at 11.0 µM -4% | [10]; at 33.0 µM -25% | [10]; [17] 46% | [10]; at 100.0 µM 13% | [11]; at 1.2 µM -22% | [11]; at 3.7 µM -27% | [11]; at 11.0 µM -34% | [11]; at 33.0 µM -40% | [11]; at 100.0 µM -18% | [12]; at 1.2 µM -36% | [12]; at 3.7 µM -35% | [12]; at 11.0 µM -32% | [12]; at 33.0 µM -12% | [12]; at 100.0 µM -5% | [13]; at 1.2 µM -31% | [13]; at 3.7 µM -40% | [13]; at 11.0 µM -29% | [13]; at 33.0 µM -15% | [13]; at 100.0 µM -42% | [14]; [16] 35% | [14]; at 50.0 µM 1.3% | [15]; at 1.2 µM 10% | [15]; at 3.7 µM -3% | [15]; at 11.0 µM -11% | [15]; at 33.0 µM -11% | [15]; at 100.0 µM -6%
